Source: paper PMC5700166

molecular target: T1, GST-Nv-NF-kB (Ser allele) (Nematostella vectensis, UniProt A7UNT2 2-411); assay: protein-binding microarray (PBM); PBM: ~300 nM protein, 6 mM HEPES pH 7.8, 80 mM KCl, 0.5 mM EDTA, 0.5 mM EGTA, 6% glycerol, 35 ng/ul poly-dIdC, 1% milk, 1 h, room temperature; Ap Aiptasia and Nv Nematostella (sea anemones) / Co Capsaspora / Aq Amphimedon (sponge) / Dm Drosophila / Hu human; RHD is the Rel homology domain; high values mean tight binding; details: dsDNA, one strand shown
T1 sequence: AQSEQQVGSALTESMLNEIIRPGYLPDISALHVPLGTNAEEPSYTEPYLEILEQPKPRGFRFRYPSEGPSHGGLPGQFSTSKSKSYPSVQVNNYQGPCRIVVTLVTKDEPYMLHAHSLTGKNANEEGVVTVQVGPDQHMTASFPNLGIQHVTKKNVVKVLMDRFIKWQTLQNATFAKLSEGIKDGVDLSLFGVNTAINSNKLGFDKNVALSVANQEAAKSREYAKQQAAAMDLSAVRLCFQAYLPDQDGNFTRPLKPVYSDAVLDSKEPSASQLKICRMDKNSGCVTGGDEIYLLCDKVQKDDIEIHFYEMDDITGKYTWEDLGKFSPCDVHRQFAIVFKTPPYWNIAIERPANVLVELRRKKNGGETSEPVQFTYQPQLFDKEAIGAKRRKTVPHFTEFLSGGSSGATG

| Sequence | binding signal |
| --- | --- |
| CCGATTAACATCAGGGAAGCACCTGATGTTAATCGGGTCTTGATTCGCTTGACGCTGCTG | 3.97 z-score |
| CCGATTAACATCAGGGGGAAGCATGATGTTAATCGGGTCTTGATTCGCTTGACGCTGCTG | 6.05 z-score |
| CCGATTAACATCAGAAATGGGAATGATGTTAATCGGGTCTTGATTCGCTTGACGCTGCTG | 1.7 z-score |
| CCGATTAACATCAAGAGACCCCCTGATGTTAATCGGGTCTTGATTCGCTTGACGCTGCTG | 2.79 z-score |
| CCGATTAACATCAATTTCCCGCCTGATGTTAATCGGGTCTTGATTCGCTTGACGCTGCTG | 4.4 z-score |
| CCGATTAACATCAGGGAACAACCTGATGTTAATCGGGTCTTGATTCGCTTGACGCTGCTG | 1.65 z-score |
| CCGATTAACATCAGGGGAATGACTGATGTTAATCGGGTCTTGATTCGCTTGACGCTGCTG | 6.22 z-score |
| CCGATTAACATCAAGGTACCCCCTGATGTTAATCGGGTCTTGATTCGCTTGACGCTGCTG | 3.84 z-score |
| CCGATTAACATCAAGCACCCCCTTGATGTTAATCGGGTCTTGATTCGCTTGACGCTGCTG | 4.85 z-score |
| CCGATTAACATCATTCGGGAAAATGATGTTAATCGGGTCTTGATTCGCTTGACGCTGCTG | 4.94 z-score |
| CCGATTAACATCAAATTTCCCGCTGATGTTAATCGGGTCTTGATTCGCTTGACGCTGCTG | 4.85 z-score |

molecular target: GST-Hu-p50 (Homo sapiens, UniProt P19838 7-356); assay: as above; details: dsDNA, one strand shown
Sequence (P19838 7-356): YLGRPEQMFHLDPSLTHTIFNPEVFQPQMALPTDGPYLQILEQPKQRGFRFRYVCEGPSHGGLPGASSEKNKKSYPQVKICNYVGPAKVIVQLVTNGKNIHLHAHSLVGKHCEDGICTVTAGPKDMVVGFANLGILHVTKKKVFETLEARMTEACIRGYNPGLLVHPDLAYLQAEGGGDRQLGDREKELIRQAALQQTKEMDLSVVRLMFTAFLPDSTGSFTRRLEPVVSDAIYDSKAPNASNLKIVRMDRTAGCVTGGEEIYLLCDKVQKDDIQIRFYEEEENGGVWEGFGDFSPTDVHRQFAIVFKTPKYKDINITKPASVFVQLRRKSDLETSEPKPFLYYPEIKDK

| Sequence | binding signal |
| --- | --- |
| CCGATTAACATCAGGGAAACCACTGATGTTAATCGGGTCTTGATTCGCTTGACGCTGCTG | 3.94 z-score |
| CCGATTAACATCAGGTTTTTCCATGATGTTAATCGGGTCTTGATTCGCTTGACGCTGCTG | 1.41 z-score |
| CCGATTAACATCAGGGGAAGGTATGATGTTAATCGGGTCTTGATTCGCTTGACGCTGCTG | 3.52 z-score |
| CCGATTAACATCAATATACCCCCTGATGTTAATCGGGTCTTGATTCGCTTGACGCTGCTG | 4.42 z-score |
| CCGATTAACATCAAGCATCCCCCTGATGTTAATCGGGTCTTGATTCGCTTGACGCTGCTG | 4.97 z-score |
| CCGATTAACATCAGAAATTTACCTGATGTTAATCGGGTCTTGATTCGCTTGACGCTGCTG | 3.29 z-score |
| CCGATTAACATCAAAAAAAGTACTGATGTTAATCGGGTCTTGATTCGCTTGACGCTGCTG | 1.52 z-score |
| CCGATTAACATCAAATCGGGAAATGATGTTAATCGGGTCTTGATTCGCTTGACGCTGCTG | 1.88 z-score |
| CCGATTAACATCAAGCGTTCCCCTGATGTTAATCGGGTCTTGATTCGCTTGACGCTGCTG | 3.66 z-score |
| CCGATTAACATCACTGGGAATTCTGATGTTAATCGGGTCTTGATTCGCTTGACGCTGCTG | 3.22 z-score |
| CCGATTAACATCAATTTCCCATATGATGTTAATCGGGTCTTGATTCGCTTGACGCTGCTG | 3.09 z-score |
| CCGATTAACATCACAAAATTTCCTGATGTTAATCGGGTCTTGATTCGCTTGACGCTGCTG | 1.41 z-score |
| CCGATTAACATCAGGCGAGTCCCTGATGTTAATCGGGTCTTGATTCGCTTGACGCTGCTG | 2.61 z-score |
| CCGATTAACATCAGGGATTCTCATGATGTTAATCGGGTCTTGATTCGCTTGACGCTGCTG | 1.91 z-score |
| CCGATTAACATCAGGAGGCCCCCTGATGTTAATCGGGTCTTGATTCGCTTGACGCTGCTG | 2.78 z-score |
| CCGATTAACATCAGGACTACCCCTGATGTTAATCGGGTCTTGATTCGCTTGACGCTGCTG | 3.02 z-score |
| CCGATTAACATCAGATTTCTCCCTGATGTTAATCGGGTCTTGATTCGCTTGACGCTGCTG | 1.72 z-score |
| CCGATTAACATCAGGGGGTGATATGATGTTAATCGGGTCTTGATTCGCTTGACGCTGCTG | 3.97 z-score |
| CCGATTAACATCAGGGAAATAACTGATGTTAATCGGGTCTTGATTCGCTTGACGCTGCTG | 3.76 z-score |
| CCGATTAACATCAGGGAATTCACTGATGTTAATCGGGTCTTGATTCGCTTGACGCTGCTG | 4.11 z-score |

| Sequence | binding signal |
| --- | --- |
| CCGATTAACATCAGGGACACCCCTGATGTTAATCGGGTCTTGATTCGCTTGACGCTGCTG | 4.03 z-score |
| CCGATTAACATCAGAATATTCCCTGATGTTAATCGGGTCTTGATTCGCTTGACGCTGCTG | 3.75 z-score |
| CCGATTAACATCAGGGAGCTACCTGATGTTAATCGGGTCTTGATTCGCTTGACGCTGCTG | 1.35 z-score |
| CCGATTAACATCAGGGGACTATATGATGTTAATCGGGTCTTGATTCGCTTGACGCTGCTG | 4.35 z-score |
| CCGATTAACATCAATTACCCCCCTGATGTTAATCGGGTCTTGATTCGCTTGACGCTGCTG | 4.35 z-score |
| CCGATTAACATCATGCGGGAAAATGATGTTAATCGGGTCTTGATTCGCTTGACGCTGCTG | 2.69 z-score |
| CCGATTAACATCAGAAGATTCCCTGATGTTAATCGGGTCTTGATTCGCTTGACGCTGCTG | 4.09 z-score |
| CCGATTAACATCAAGCAACCCCCTGATGTTAATCGGGTCTTGATTCGCTTGACGCTGCTG | 4.45 z-score |
| CCGATTAACATCAGGGAAGCACCTGATGTTAATCGGGTCTTGATTCGCTTGACGCTGCTG | 5.24 z-score |
| CCGATTAACATCAGGGGGAAGCATGATGTTAATCGGGTCTTGATTCGCTTGACGCTGCTG | 4.74 z-score |
| CCGATTAACATCAGAAATGGGAATGATGTTAATCGGGTCTTGATTCGCTTGACGCTGCTG | 1.72 z-score |
| CCGATTAACATCAAGAGACCCCCTGATGTTAATCGGGTCTTGATTCGCTTGACGCTGCTG | 3.43 z-score |
| CCGATTAACATCAATTTCCCGCCTGATGTTAATCGGGTCTTGATTCGCTTGACGCTGCTG | 2.33 z-score |
| CCGATTAACATCAGGGAACAACCTGATGTTAATCGGGTCTTGATTCGCTTGACGCTGCTG | 2.25 z-score |
| CCGATTAACATCAGGGGAATGACTGATGTTAATCGGGTCTTGATTCGCTTGACGCTGCTG | 4.83 z-score |
| CCGATTAACATCAAGGTACCCCCTGATGTTAATCGGGTCTTGATTCGCTTGACGCTGCTG | 3.34 z-score |
| CCGATTAACATCAAGCACCCCCTTGATGTTAATCGGGTCTTGATTCGCTTGACGCTGCTG | 4.55 z-score |
| CCGATTAACATCATTCGGGAAAATGATGTTAATCGGGTCTTGATTCGCTTGACGCTGCTG | 3.03 z-score |
| CCGATTAACATCAAATTTCCCGCTGATGTTAATCGGGTCTTGATTCGCTTGACGCTGCTG | 3.98 z-score |
